Results taken from PubChem BioAssay (NCATS).
A number with no mark means an inactive call. Inconclusive results are not listed. A call without a number means that no potency is given here. Calls of active or inactive are those of the source. Unless noted, calls follow the shape of the dose curve; as a rule, active = well fitted curve in the direction sought with a large enough effect; inconclusive = small, poorly fitted or top-dose-only effect, or another doubt; inactive = no such curve, though single readings can be large; an effect the other way counts as inactive or inconclusive.

What was measured:
[1] = biological target: Rap guanine nucleotide exchange factor 3 (Homo sapiens) (UniProt O95398); experiment: Confirmatory qHTS for agonist of cAMP-regulated guanine nucleotide exchange factor 3 (EPAC1) (AID 1645881);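 also: EPAC1 catalysed release of BODIPY-GDP from Rap1B seen as fluorescence loss; nearly all actives have a fitted effect of over 75% in size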
[2] = biological target: Rap guanine nucleotide exchange factor 4 (Homo sapiens) (UniProt Q8WZA2); experiment: Confirmatory qHTS for agonist of cAMP-regulated guanine nucleotide exchange factor 4 (EPAC2) (AID 1645884);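 also: nucleotide exchange releases bodipy-GDP from Rap1 and this lowers its fluorescence; nearly all actives have a fitted effect of over 65% in size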
[3] = biological target: Rap guanine nucleotide exchange factor 4 (Homo sapiens) (UniProt Q8WZA2); experiment: Confirmatory qHTS for antagonist of cAMP-regulated guanine nucleotide exchange factor 4 (EPAC2) (AID 1645885); also: nearly all actives have a fitted effect of over 25% in size
[4] = biological target: Rap guanine nucleotide exchange factor 3 (Homo sapiens) (UniProt O95398); experiment: Counterscreen qHTS for antagonist of cAMP-regulated guanine nucleotide exchange factor 3 (EPAC1) (AID 1645888);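 also: fluorescence loss as bound BODIPY-GDP is released from Rap1B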
Summary of the method: (§1)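 Measured: fluorescence of BODIPY-GDP bound to Rap1B, which falls as exchange proceeds. Conditions include 50 uM competing GDP, 5 and 30 min reads, and a later cAMP challenge for antagonist detection.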

[5] = biological target: Rap guanine nucleotide exchange factor 3 (Homo sapiens) (UniProt O95398); experiment: Counterscreen qHTS for agonist of cAMP-regulated guanine nucleotide exchange factor 3 (EPAC1) (AID 1645889); also: nearly all actives have a fitted effect of over 40% in size
Summary of the method: as §1

[6] = AP1 Signaling Pathway (AID 357; active = well fitted curve in either direction with a large enough effect, not every such curve was filed as active;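 also: ME-180 reporter cells stimulated with EGF at its EC50 level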)
Summary of the method: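 Read-out was the 460nm/530nm emission ratio (excitation 405nm) after CCF4 loading for 2.5 hours at room temperature. Cells carried an AP-1-driven beta-lactamase reporter, were stimulated with EC50 EGF plus compound for 5 hours, and AC50 values came from titrations.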

[7] = biological target: Cytochrome P450 1A2 (Homo sapiens) (UniProt P05177); experiment: p450-cyp1a2 (AID 410; calls by dose curve; also: potency is read from the fitted curve at half-maximal effect)
Summary of the method: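 20nM CYP1A2, 100uM Luciferin-ME (=Km), 100mM KPO4; cpd 10 min RT; +NADPH regen, 60 min RT; stop/detect 20 min; luminescence. Normalized to furafylline 57 uM = full inhibition.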

[8] = NFAT Signaling Pathway (AID 444; active = well fitted curve in either direction with a large enough effect, not every such curve was filed as active;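 also: carbachol stimulus at about its EC50 of 1 µM final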); settings: Jurkat NFAT-bla M1, carbachol, beta-lactamase ratio, 5 h
Summary of the method: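 Jurkat cells carrying an NFAT-driven β-lactamase reporter and co-transfected muscarinic M1 receptor were treated with compound plus carbachol (1 uM final, an EC50 level) for 5 h at 37 °C. CCF4 loading followed for 1 h at RT; 460/530 nm ratio gave %activity.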

[9] = Stat Signaling Pathway (AID 446; active = well fitted curve in either direction with a large enough effect, not every such curve was filed as active;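 also: ME-180 cervical cancer cells given 40 pM IL-6 alongside compound; SIE-controlled beta-lactamase reporter measured as 460/530 nm FRET emission ratio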)
Summary of the method: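 Compound effects on IL-6-induced STAT reporter activity were measured in ME-180 cells. After overnight culture, cells were co-treated with 40 pM IL-6 for 5 hrs before beta-lactamase substrate loading at room temperature.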

[10] = biological target: Glucocorticoid receptor (Homo sapiens) (UniProt P04150); experiment: GR-GFP Redistribution (AID 450;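 active = compounds whose dose series gives a full or clear partial fitted curve of increased nuclear translocation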; also: potency is read from the fitted curve at half-maximal effect); settings: U2OS GR-GFP nuclear translocation, laser cytometry, 2 h
[11] = biological target: Glucocorticoid receptor (Homo sapiens) (UniProt P04150); experiment: GR-EFC Redistribution (AID 451; calls by dose curve; also: potency is read from the fitted curve at half-maximal effect); settings: CHO-K1 GR-EFC translocation, beta-gal luminescence, 2 h
Summary of the method: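 CHO-K1 cells stably expressing nuclear-localized β-gal enzyme acceptor and GR fused C-terminally to the enzyme donor fragment; ligand-driven nuclear translocation restores β-gal by complementation. Compounds titrated up to 46 uM final, 2 h at 37 °C; luminescence read.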

[12] = biological target: Mitogen-activated protein kinase 10 (Mus musculus) (UniProt Q61831); experiment: JNK3 AlphaScreen Assay (AID 530; active = well fitted curve in either direction with a large enough effect, not every such curve was filed as active;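 also: kinase came from lysate of stimulated human HepG2 cells; signal reports phosphorylation of biotinylated GST-cJun 1-79 at Ser73 with 10 µM ATP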)
Summary of the method: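 Biotinylated GST-cJun(1-79) served as substrate for JNK3 in HepG2 lysates stimulated with IL-1beta and TNF-alpha. ATP was 10 uM final, pH 7.6. Ser73 phosphorylation was quantified by AlphaScreen (680 nm excitation).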

[13] = biological target: 3',5'-cyclic-AMP phosphodiesterase 4B (Homo sapiens) (UniProt Q07343); experiment: qHTS Assay for Inhibitors of PDE-IV (AID 607; active = well fitted activation curve with a large enough effect in the main read-out, with a control signal flat, not every such curve was filed as active)
Summary of the method: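 ACTOne HEK293 cells carry a modified cAMP-gated CNG channel and express endogenous PDE4; plated 1000 cells/well, compounds up to 22.9 uM final. Membrane-potential dye fluorescence (ex 535/em 590) was read; parental cells received 10 uM forskolin + 100 uM RO 20-1724.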

[14] = qHTS Assay for Identification of Small Molecule Agonists for Hypoxia Response Element Signaling Pathway (AID 914; active = well fitted activation curve with a large enough effect in the signal ratio, with a control signal flat, not every such curve was filed as active; the % refers to the signal ratio; also: potency is read from the fitted curve at half-maximal effect); settings: ME-180 (cervical carcinoma) HRE-bla reporter, beta-lactamase ratio, CoCl2, 17 h; activation: stronger effect = higher value
Summary of the method: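 In Opti-MEM containing 0.5% dialyzed FBS and 10 mM HEPES, ME-180 HRE-bla cells received a compound titration and EC50 CoCl2. They were incubated 17 hours, then CCF4-loaded 2.5 hours at room temperature before ratio reading.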

Sequence of Rap guanine nucleotide exchange factor 3 (Homo sapiens) (O95398 whole entry, looked up): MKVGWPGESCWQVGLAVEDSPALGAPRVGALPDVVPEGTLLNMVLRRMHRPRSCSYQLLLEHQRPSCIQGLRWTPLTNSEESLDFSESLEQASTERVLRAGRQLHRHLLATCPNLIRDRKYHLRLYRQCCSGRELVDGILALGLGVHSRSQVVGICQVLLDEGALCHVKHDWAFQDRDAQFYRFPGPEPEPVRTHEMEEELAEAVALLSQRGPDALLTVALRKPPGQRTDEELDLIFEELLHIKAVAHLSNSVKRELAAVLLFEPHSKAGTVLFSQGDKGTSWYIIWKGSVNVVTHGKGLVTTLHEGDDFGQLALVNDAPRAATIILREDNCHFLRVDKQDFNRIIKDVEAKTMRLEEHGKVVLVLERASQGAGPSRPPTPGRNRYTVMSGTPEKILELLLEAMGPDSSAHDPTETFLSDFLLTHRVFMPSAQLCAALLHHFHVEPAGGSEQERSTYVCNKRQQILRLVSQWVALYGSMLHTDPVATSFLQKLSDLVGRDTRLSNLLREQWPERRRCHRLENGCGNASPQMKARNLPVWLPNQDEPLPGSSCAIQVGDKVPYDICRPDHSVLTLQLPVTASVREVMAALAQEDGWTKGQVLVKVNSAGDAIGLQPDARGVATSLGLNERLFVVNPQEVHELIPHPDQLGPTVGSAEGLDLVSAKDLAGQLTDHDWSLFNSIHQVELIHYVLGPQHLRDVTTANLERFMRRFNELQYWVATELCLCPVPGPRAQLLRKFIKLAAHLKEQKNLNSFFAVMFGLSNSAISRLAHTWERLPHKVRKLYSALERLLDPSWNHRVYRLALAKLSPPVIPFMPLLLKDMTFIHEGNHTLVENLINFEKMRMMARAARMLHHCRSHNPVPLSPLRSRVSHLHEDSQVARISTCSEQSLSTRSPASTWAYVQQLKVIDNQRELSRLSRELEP
Sequence of Rap guanine nucleotide exchange factor 4 (Homo sapiens) (Q8WZA2 whole entry, looked up): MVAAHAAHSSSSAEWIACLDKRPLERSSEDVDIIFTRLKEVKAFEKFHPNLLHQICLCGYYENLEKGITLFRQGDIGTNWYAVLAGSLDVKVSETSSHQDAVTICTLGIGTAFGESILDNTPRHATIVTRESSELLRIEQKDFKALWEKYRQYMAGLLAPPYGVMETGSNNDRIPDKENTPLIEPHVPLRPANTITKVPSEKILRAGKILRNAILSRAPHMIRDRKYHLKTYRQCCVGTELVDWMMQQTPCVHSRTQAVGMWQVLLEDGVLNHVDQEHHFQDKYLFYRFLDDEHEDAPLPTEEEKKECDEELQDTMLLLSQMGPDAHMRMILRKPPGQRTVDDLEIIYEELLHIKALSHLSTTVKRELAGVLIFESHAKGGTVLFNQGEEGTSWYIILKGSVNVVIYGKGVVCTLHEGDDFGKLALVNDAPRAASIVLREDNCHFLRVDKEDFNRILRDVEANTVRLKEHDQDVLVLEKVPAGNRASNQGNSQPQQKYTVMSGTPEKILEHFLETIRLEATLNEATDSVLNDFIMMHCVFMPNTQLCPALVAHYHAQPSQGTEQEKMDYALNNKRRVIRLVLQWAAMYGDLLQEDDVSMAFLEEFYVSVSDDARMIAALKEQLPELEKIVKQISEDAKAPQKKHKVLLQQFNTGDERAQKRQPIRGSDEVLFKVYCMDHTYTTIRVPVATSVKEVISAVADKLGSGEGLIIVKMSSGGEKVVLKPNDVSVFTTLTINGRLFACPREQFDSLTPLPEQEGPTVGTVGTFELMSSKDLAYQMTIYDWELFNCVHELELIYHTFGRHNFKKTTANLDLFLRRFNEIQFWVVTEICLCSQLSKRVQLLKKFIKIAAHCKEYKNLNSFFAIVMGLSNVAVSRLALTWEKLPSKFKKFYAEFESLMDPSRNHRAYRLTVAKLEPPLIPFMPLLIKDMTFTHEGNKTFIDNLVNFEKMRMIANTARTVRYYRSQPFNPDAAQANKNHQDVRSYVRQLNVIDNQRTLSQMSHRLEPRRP
Sequence of Glucocorticoid receptor (Homo sapiens) (P04150 whole entry, looked up, the tested form may be a part): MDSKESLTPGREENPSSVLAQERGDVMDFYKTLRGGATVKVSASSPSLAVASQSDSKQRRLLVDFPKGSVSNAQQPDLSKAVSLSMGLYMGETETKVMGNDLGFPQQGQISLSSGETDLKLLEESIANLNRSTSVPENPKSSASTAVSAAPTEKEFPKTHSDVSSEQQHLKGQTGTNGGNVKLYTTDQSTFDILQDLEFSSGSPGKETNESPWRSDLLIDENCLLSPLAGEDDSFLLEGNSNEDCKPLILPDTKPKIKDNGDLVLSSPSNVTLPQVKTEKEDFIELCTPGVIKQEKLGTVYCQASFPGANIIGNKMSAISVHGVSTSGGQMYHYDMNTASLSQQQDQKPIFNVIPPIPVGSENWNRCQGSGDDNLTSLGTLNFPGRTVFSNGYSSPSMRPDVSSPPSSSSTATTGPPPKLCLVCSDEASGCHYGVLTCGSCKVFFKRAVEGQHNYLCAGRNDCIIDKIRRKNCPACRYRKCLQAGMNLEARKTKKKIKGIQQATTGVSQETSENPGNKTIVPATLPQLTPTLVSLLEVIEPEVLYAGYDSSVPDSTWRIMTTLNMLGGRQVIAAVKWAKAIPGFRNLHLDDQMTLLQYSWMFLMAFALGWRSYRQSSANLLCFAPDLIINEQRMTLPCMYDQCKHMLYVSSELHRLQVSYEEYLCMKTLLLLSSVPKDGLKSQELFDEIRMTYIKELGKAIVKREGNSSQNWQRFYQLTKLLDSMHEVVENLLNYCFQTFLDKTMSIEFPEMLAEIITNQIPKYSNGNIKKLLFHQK
Sequence of Cytochrome P450 1A2 (Homo sapiens) (P05177 whole entry, looked up): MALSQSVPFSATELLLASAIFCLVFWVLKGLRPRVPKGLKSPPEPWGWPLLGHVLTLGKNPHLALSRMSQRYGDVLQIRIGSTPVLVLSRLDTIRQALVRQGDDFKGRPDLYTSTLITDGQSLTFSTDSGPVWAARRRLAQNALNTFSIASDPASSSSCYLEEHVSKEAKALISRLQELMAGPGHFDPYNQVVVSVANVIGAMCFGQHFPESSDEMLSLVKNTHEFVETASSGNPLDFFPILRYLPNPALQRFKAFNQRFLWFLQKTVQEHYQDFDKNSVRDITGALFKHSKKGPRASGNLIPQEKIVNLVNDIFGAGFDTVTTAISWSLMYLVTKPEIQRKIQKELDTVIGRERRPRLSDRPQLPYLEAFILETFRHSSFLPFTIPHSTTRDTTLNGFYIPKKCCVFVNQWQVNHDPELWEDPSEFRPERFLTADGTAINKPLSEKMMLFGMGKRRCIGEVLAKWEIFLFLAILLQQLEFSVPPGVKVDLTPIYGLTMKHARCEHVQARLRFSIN
Sequence of 3',5'-cyclic-AMP phosphodiesterase 4B (Homo sapiens) (Q07343 whole entry, looked up): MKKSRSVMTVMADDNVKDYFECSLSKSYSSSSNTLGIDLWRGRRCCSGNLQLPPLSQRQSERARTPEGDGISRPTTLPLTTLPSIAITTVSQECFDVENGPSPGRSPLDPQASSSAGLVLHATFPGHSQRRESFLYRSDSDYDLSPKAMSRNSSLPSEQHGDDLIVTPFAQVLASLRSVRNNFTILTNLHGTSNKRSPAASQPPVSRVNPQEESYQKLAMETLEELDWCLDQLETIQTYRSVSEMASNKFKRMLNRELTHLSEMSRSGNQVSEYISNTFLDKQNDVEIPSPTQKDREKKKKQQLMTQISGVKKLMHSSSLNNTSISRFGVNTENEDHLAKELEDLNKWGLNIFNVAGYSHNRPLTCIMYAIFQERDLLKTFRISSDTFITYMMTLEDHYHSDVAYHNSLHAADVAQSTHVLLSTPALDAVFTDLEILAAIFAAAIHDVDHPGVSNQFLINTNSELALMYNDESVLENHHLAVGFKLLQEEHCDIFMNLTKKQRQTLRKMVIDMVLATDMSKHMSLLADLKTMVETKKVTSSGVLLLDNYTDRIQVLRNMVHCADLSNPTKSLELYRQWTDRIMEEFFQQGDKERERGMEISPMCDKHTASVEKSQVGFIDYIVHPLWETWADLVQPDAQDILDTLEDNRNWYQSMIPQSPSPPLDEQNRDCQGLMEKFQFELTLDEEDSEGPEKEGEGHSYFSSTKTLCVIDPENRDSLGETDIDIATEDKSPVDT

CC(=O)C1C2c3ccccc3OC1(C)N=c1s/c(=C/c3cn(C)nc3C)c(=O)n12 (configuration not stated)
Potency [1]: inactive | Potency [2]: inactive | Potency [3]: inactive | outcome [4]: inactive | Potency [5]: inactive

O=C1NC(=S)NC(=O)C1=Cc1cccc2cc3ccccc3cc12
outcome [6]: inactive | Potency [7]: 0.398 µM (active) | activity change, negative = inhibition ([8]; at 7.69 µM (top of the series)): -8.51% | outcome [9]: inactive | Potency [10]: > 46 µM | Potency [11]: > 9.22 µM | activity change, negative = inhibition [12]: -7.37% [at 11.4 µM] | Potency [13]: inactive | Potency [1]: inactive | Potency [2]: inactive

CCCCC/C(=N/O)c1c(C)[nH]c2ccccc12
Potency [1]: inactive | Potency [2]: inactive | Potency [3]: inactive | outcome [4]: inactive | Potency [5]: inactive

Cn1cccc1/C=C1\C(=O)NC(=O)N(Cc2ccccc2Cl)C1=O
Potency [1]: inactive | Potency [2]: inactive | Potency [3]: inactive | outcome [4]: inactive | Potency [5]: inactive

COc1cc(-n2c(=S)[nH]c3ccc(C)cc3c2=O)c(Cl)cc1Cl
Potency [1]: inactive | activation [2]: 8.75% [at 17.1 µM, percent relative to cAMP agonist control] | activity change, negative = inhibition [3]: -17.7% [at 12.7 µM] | activity change, negative = inhibition [4]: -20.5% [at 30.8 µM] | activation [5]: 24.2% [at 30.8 µM]

Nc1c(C(=O)NCc2ccco2)c2nc3ccccc3nc2n1Cc1ccc(F)cc1
activity change, negative = inhibition ([8]; at 17.2 µM (top of the series)): 108% [activator] (active) | Potency [10]: > 20.6 µM | Potency [14]: 7.94 µM (active) | Potency [1]: inactive | Potency [2]: inactive | Potency [3]: inactive | outcome [4]: inactive | Potency [5]: inactive

CCC(C)c1ccc(N2C(=O)NC(=O)/C(=C/c3cccn3CCOc3ccc(C)cc3)C2=O)cc1 (configuration not stated)
Potency [1]: inactive | Potency [2]: inactive | Potency [3]: inactive | Potency [5]: inactive
